From PubChem BioAssay AID1159580 (chemical genetic matrix, 2015)
About 2,000 (36%) of roughly 5,500 compounds were called active. Inconclusive results (about 18%) are left out. Cut-off read from the data, not from the text of the source: active = normalized growth mostly below about 0.91 (no sharp cut-off); inconclusive = no clear call, values can overlap the other calls; inactive = mostly above about 0.92. Some of the results follow.

Test: chemical genetic growth profiling, strain panel (AID 1159580);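 note: tested at 20 µM; growth read once vehicle control cultures reached saturation at 30 °C; 1 = growth at the plate median or of vehicle wells; lower values mean less growth of the strain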
Details: growth OD

Measured: normalized growth

CCOc1nc2cccc(C(=O)OC(C)OC(=O)OC3CCCCC3)c2n1Cc1ccc(-c2ccccc2-c2nn[nH]n2)cc1 (configuration not stated)
inactive: S. cerevisiae deletion strains, locus YJR075W, strain HOC1, hits give low values 0.989 | S. cerevisiae deletion strains, locus YKL009W, strain mrt4, hits give low values 1.1 | S. cerevisiae deletion strains, locus YKL068W, hits give low values 0.997 | S. cerevisiae deletion strains, locus YKL085W, strain MDH1 (second series), hits give low values 0.994 | S. cerevisiae deletion strains, locus YKL085W, strain MDH1, hits give low values 0.994 | S. cerevisiae deletion strains, locus YKL160W, strain elf1, hits give low values 1.02 | S. cerevisiae deletion strains, locus YKL190W, strain CNB1, hits give low values 0.999 | S. cerevisiae deletion strains, locus YKR001C, strain vps1, hits give low values 0.963 | S. cerevisiae deletion strains, locus YKR026C, strain gcn3, hits give low values 1.03 | S. cerevisiae deletion strains, locus YKR091W, strain srl3, hits give low values 1.02 | S. cerevisiae deletion strains, locus YLL001W, strain dnm1, hits give low values 1.03 | S. cerevisiae deletion strains, locus YLL026W, hits give low values 1.01 | S. cerevisiae deletion strains, locus YLL041C, strain sdh2, hits give low values 1.01 | S. cerevisiae deletion strains, locus YLR027C, strain aat2, hits give low values 1.02 | S. cerevisiae deletion strains, locus YLR039C, strain RIC1, hits give low values 0.815 | S. cerevisiae deletion strains, locus YLR058C, strain SHM2, hits give low values 1.01 | S. cerevisiae deletion strains, locus YLR102C, strain apc9, hits give low values 0.998 | S. cerevisiae deletion strains, locus YLR113W, strain HOG1, hits give low values 1.03 | S. cerevisiae deletion strains, locus YLR221C, strain rsa3, hits give low values 1.01 | S. cerevisiae deletion strains, locus YLR258W, strain gsy2, hits give low values 1.02 | S. cerevisiae deletion strains, locus YLR262C, strain YPT6, hits give low values 0.797 | S. cerevisiae deletion strains, locus YLR268W, strain sec22, hits give low values 0.981 | S. cerevisiae deletion strains, locus YLR320W, strain mms22, hits give low values 0.999 | S. cerevisiae deletion strains, locus YLR330W, strain CHS5, hits give low values 1 | S. cerevisiae deletion strains, locus YLR342W, strain FKS1 (second series), hits give low values 0.862 | S. cerevisiae deletion strains, locus YLR342W, strain FKS1, hits give low values 1.02 | S. cerevisiae deletion strains, locus YLR357W, strain rsc2, hits give low values 1.07 | S. cerevisiae deletion strains, locus YLR370C, strain arc18, hits give low values 1.02 | S. cerevisiae deletion strains, locus YLR371W, strain rom2, hits give low values 0.997 | S. cerevisiae deletion strains, locus YLR384C, strain iki3, hits give low values 1.01 | S. cerevisiae deletion strains, locus YLR418C, strain cdc73, hits give low values 0.959 | S. cerevisiae deletion strains, locus YML016C, strain PPZ1, hits give low values 1.01 | S. cerevisiae deletion strains, locus YML032C, strain rad52, hits give low values 1 | S. cerevisiae deletion strains, locus YML120C, strain ndi1, hits give low values 1.04 | S. cerevisiae deletion strains, locus YML124C, strain tub3, hits give low values 1 | S. cerevisiae deletion strains, locus YMR058W, strain fet3, hits give low values 1.02 | S. cerevisiae deletion strains, locus YMR078C, strain ctf18, hits give low values 1.01 | S. cerevisiae deletion strains, locus YMR125W, strain sto1, hits give low values 1.06 | S. cerevisiae deletion strains, locus YMR129W, hits give low values 1.03 | S. cerevisiae deletion strains, locus YMR205C, strain PFK2, hits give low values 0.99 | S. cerevisiae deletion strains, locus YMR223W, strain ubp8, hits give low values 0.984 | S. cerevisiae deletion strains, locus YMR231W, strain pep5, hits give low values 1.02 | S. cerevisiae deletion strains, locus YMR263W, strain SAP30, hits give low values 1 | S. cerevisiae deletion strains, locus YMR307W, strain GAS1, hits give low values 0.734 | S. cerevisiae deletion strains, locus YNL067W, strain RPL9B, hits give low values 0.992 | S. cerevisiae deletion strains, locus YNL071W, strain lat1, hits give low values 1.02 | S. cerevisiae deletion strains, locus YNL128W, strain TEP1, hits give low values 0.995 | S. cerevisiae deletion strains, locus YNL153C, strain GIM3, hits give low values 1 | S. cerevisiae deletion strains, locus YNL183C, strain NPR1, hits give low values 0.968 | S. cerevisiae deletion strains, locus YNL209W, strain ssb2, hits give low values 1 | S. cerevisiae deletion strains, locus YNL233W, strain BNI4, hits give low values 0.999 | S. cerevisiae deletion strains, locus YNL248C, strain rpa49, hits give low values 1.02 | S. cerevisiae deletion strains, locus YNL250W, strain rad50, hits give low values 0.991 | S. cerevisiae deletion strains, locus YNL271C, strain bni1, hits give low values 1 | S. cerevisiae deletion strains, locus YNL298W, strain CLA4, hits give low values 1 | S. cerevisiae deletion strains, locus YNL307C, strain MCK1, hits give low values 0.995 | S. cerevisiae deletion strains, locus YNL322C, strain KRE1 (second series), hits give low values 1.03 | S. cerevisiae deletion strains, locus YNL322C, strain KRE1, hits give low values 1 | S. cerevisiae deletion strains, locus YNR049C, strain mso1, hits give low values 1.04 | S. cerevisiae deletion strains, locus YNR052C, strain pop2, hits give low values 1 | S. cerevisiae deletion strains, locus YOL006C, strain TOP1, hits give low values 0.763 | S. cerevisiae deletion strains, locus YOL012C, strain htz1 0.976 | S. cerevisiae deletion strains, locus YOL147C, strain pex11, hits give low values 1 | S. cerevisiae deletion strains, locus YOR001W, strain rrp6, hits give low values 1.02 | S. cerevisiae deletion strains, locus YOR061W, strain CKA2, hits give low values 1 | S. cerevisiae deletion strains, locus YOR069W, strain VPS5, hits give low values 1 | S. cerevisiae deletion strains, locus YOR070C, strain gyp1, hits give low values 1 | S. cerevisiae deletion strains, locus YOR080W, strain dia2, hits give low values 1.02 | S. cerevisiae deletion strains, locus YOR083W, strain WHI5, hits give low values 1.01 | S. cerevisiae deletion strains, locus YOR106W, strain vam3, hits give low values 0.983 | S. cerevisiae deletion strains, locus YOR136W, strain idh2, hits give low values 0.984 | S. cerevisiae deletion strains, locus YOR144C, strain elg1, hits give low values 0.993 | S. cerevisiae deletion strains, locus YOR184W, strain ser1, hits give low values 0.952 | S. cerevisiae deletion strains, locus YOR231W, strain MKK1, hits give low values 0.998 | S. cerevisiae deletion strains, locus YOR265W, strain rbl2, hits give low values 1.02 | S. cerevisiae deletion strains, locus YOR270C, strain vph1, hits give low values 1.04 | S. cerevisiae deletion strains, locus YOR290C, strain snf2, hits give low values 1.02 | S. cerevisiae deletion strains, locus YOR316C, strain cot1, hits give low values 0.996 | S. cerevisiae deletion strains, locus YPL051W, strain arl3, hits give low values 0.999 | S. cerevisiae deletion strains, locus YPL055C, strain LGE1, hits give low values 0.988 | S. cerevisiae deletion strains, locus YPL078C, strain atp4, hits give low values 1.05 | S. cerevisiae deletion strains, locus YPL106C, strain sse1, hits give low values 0.993 | S. cerevisiae deletion strains, locus YPL240C, strain hsp82, hits give low values 1.01 | S. cerevisiae deletion strains, locus YPL241C, strain CIN2, hits give low values 1 | S. cerevisiae deletion strains, locus YPL256C, strain CLN2, hits give low values 0.961 | S. cerevisiae deletion strains, locus YPR119W, strain clb2, hits give low values 0.992 | S. cerevisiae deletion strains, locus YPR141C, strain kar3, hits give low values 0.998 | S. cerevisiae deletion strains, locus YPR163C, strain tif3, hits give low values 0.99 | S. cerevisiae deletion strains, locus YPR167C, strain met16, hits give low values 1 | S. cerevisiae deletion strains, strain wtn01, hits give low values 0.989 | S. cerevisiae strains, strain wild type, hits give low values 0.997
active: S. cerevisiae deletion strains, locus YLR262C, strain YPT6 (second series), hits give low values 0.826
